Test results as given in PubChem BioAssay (NCI).
About 79,000 compounds went through this panel and 15% of them were active in at least one assay; those are over-represented in the sample as a whole. A number with no mark means an inactive call. Activity calls are given as the source filed them. Cut-off read from the data, not from the text of the source: active = growth inhibition above about 70%; inactive = the rest.

Test: NCI Yeast Anticancer Drug Screen. Data for the mec2-1 strain (AID 157)
Details: S. cerevisiae mec2-1 strain, at 50.0 µM, active compounds read high
Summary of the method: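 Readout is yeast growth inhibition, normalised to vehicle-treated controls, in the mec2-1 strain exposed to compound.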

Compound	growth inhibition
CCN(CC)CC[n+]1ccc2c(C)c3[nH]c4ccc(O)cc4c3c(C)c2c1	-11.9%
O=[n+]1c2ccc(Cl)cc2n([O-])c2ccc(Cl)cc21	-1%
CCOP(=O)(OCC)C(Cc1ccccc1)N=C(c1ccccc1)c1ccccc1 (stereo not drawn)	70.5% (active)
CC[C@@]1(O)C(=O)OCc2c1cc1n(c2=O)Cc2cc3c(N)cccc3nc2-1	36.7%
COC1C=COC2(C)Oc3c(C)c(O)c4c(c3C2=O)/C(=N/C2CCC(O)OC2C)C=C(NC(=O)/C(C)=C\C(=O)C2CC2C(O)C(C)C(O)C(C)C(OC(C)=O)C1C)C4=O (stereo not drawn)	30.6%
COc1cc2c(c(OC)c1OC)-c1c(cc3c(c1OC)OCO3)CC(C)C(C)(O)C2OC(=O)c1ccccc1 (stereo not drawn)	55.5%
O=c1ssc2ncccc12	91.2% (active)
O=C1C2C(C(=O)N1c1ccc(OCc3ccccc3)cc1)C1c3ccccc3C2C2CCCCN21 (stereo not drawn)	-8.75%
COc1ccc(-c2cn(-c3ccc(I)cc3)c3ncnc(N)c23)cc1	1.7%
CCOC(=O)C(NC(=O)c1ccccc1)(N1CCN(c2cc3c(cc2F)c(=O)c(C(=O)O)cn3C2CC2)CC1)C(F)(F)F (stereo not drawn)	3.05%
C/C(=N\O)C1CC2C=C(C#N)C1N(Cc1ccccc1)C2 (stereo not drawn)	7.3%
CC/C(=C(\c1ccccc1)c1ccc(OCCN(C)C)cc1)c1ccccc1	93.4% (active)
COc1ccccc1N=NC(C(=O)c1ccccc1)C(=O)c1ccccc1	94.5% (active)
CC(O)C(O)C(O)C(/C=N\Nc1ccccc1)=N/Nc1ccccc1 (stereo not drawn)	58.3%
COc1ccc(/C=C2\SC(=S)N(/C=C/c3nc4ccccc4[nH]c3=O)C2=O)cc1OC	68.1%
N#CN=Nc1cc(Cl)c(N=NC#N)cc1Cl	46%
Cc1ccc(S(=O)(=O)Oc2cc(Cl)c(Cl)cc2Cl)cc1	-21.8%
c1ccc2c(c1)Oc1cccc3cccc-2c13	17.6%
O=C(c1ccc(Cl)cc1Cl)C(Cl)Cl	85.5% (active)
CC(C)C1=CCC2C(=C1)CCC1C(C)(C(=O)O)CCCC21C (stereo not drawn) (tested in a mixture with another compound)	85.2% (active)

Compound	growth inhibition
COc1cc(/C=C2\CCc3ccccc3C2=O)cc(OC)c1OC	25.6%
CC(=O)[O][Bi]([c]1ccccc1)[c]1ccccc1	89.5% (active)
S=C(N/N=C/c1ccccn1)Nc1ccc(Cl)cc1	56.2%
COc1cc(CC2CC(c3ccc4c(c3)OCO4)OC2=O)cc(OC)c1OC (stereo not drawn)	-13.4%
CNC1C(OC2C(OC3C(O)C(O)C(N=C(N)N)C(O)C3N=C(N)N)OC(C)C2(O)CO)OC(CO)C(O)C1O (stereo not drawn)	93.5% (active)
NNC(=O)CCc1ccc2ccc3ccccc3c2c1	-10.2%
Oc1ccc2ccccc2c1C(c1ccc(Cl)cc1)c1c(O)ccc2ccccc12	83.9% (active)
CCCCN(CCCC)CCSc1ccc(Cl)cc1	94.7% (active)
CCC(C)COC(=O)c1ccc(N=Cc2ccc(C=Nc3ccc(C(=O)OCC(C)CC)cc3)cc2)cc1 (stereo not drawn)	49.6%
CC1(C)C(=O)OC(n2cc(F)c(=O)[nH]c2=O)C1=O (stereo not drawn)	2.95%
O=[N+]([O-])CC(SCc1ccccc1)c1ccc2c(c1)OCO2 (stereo not drawn)	91.7% (active)
COc1cc2c(cc1[N+](=O)[O-])C(=O)C(Br)(Br)CCC2	93.5% (active)
OCC1OC(OCC(O)C(O)C(O)C(/C=N/Nc2ccccc2)=N/Nc2ccccc2)C(O)C(O)C1O (stereo not drawn)	99.5% (active)
COc1ccc(N=C2C(=O)Nc3ccc(Br)cc32)cc1	10.7%
Cn1c(=O)c2ccccc2c2ccccc21	75.1% (active)
CC[n+]1ccc2c(C)c3[nH]c4ccc(O)cc4c3c(C)c2c1	59.5%
CC(=O)ON1C(=O)c2cccc3cccc(c23)C1=O	87.8% (active)
COc1ccc2ccc3ccccc3c2c1C=O	13.2%
OC1CCCc2c1cc1ccc3cccc4ccc2c1c34 (stereo not drawn)	94.1% (active)

Same assay, conditions: S. cerevisiae mec2-1 strain, at 100.0 µM, active compounds read high

Compound	growth inhibition
CCN(CC)CC[n+]1ccc2c(C)c3[nH]c4ccc(O)cc4c3c(C)c2c1	43%
O=[n+]1c2ccc(Cl)cc2n([O-])c2ccc(Cl)cc21	15%
CCOP(=O)(OCC)C(Cc1ccccc1)N=C(c1ccccc1)c1ccccc1 (stereo not drawn)	98% (active)
CC[C@@]1(O)C(=O)OCc2c1cc1n(c2=O)Cc2cc3c(N)cccc3nc2-1	30%
COC1C=COC2(C)Oc3c(C)c(O)c4c(c3C2=O)/C(=N/C2CCC(O)OC2C)C=C(NC(=O)/C(C)=C\C(=O)C2CC2C(O)C(C)C(O)C(C)C(OC(C)=O)C1C)C4=O (stereo not drawn)	92% (active)
COc1cc2c(c(OC)c1OC)-c1c(cc3c(c1OC)OCO3)CC(C)C(C)(O)C2OC(=O)c1ccccc1 (stereo not drawn)	34%
O=c1ssc2ncccc12	97% (active)
O=C1C2C(C(=O)N1c1ccc(OCc3ccccc3)cc1)C1c3ccccc3C2C2CCCCN21 (stereo not drawn)	93% (active)
COc1ccc(-c2cn(-c3ccc(I)cc3)c3ncnc(N)c23)cc1	1%
CCOC(=O)C(NC(=O)c1ccccc1)(N1CCN(c2cc3c(cc2F)c(=O)c(C(=O)O)cn3C2CC2)CC1)C(F)(F)F (stereo not drawn)	3%
C/C(=N\O)C1CC2C=C(C#N)C1N(Cc1ccccc1)C2 (stereo not drawn)	0%
CC/C(=C(\c1ccccc1)c1ccc(OCCN(C)C)cc1)c1ccccc1	97% (active)
COc1ccccc1N=NC(C(=O)c1ccccc1)C(=O)c1ccccc1	97% (active)
CC(O)C(O)C(O)C(/C=N\Nc1ccccc1)=N/Nc1ccccc1 (stereo not drawn)	98% (active)
COc1ccc(/C=C2\SC(=S)N(/C=C/c3nc4ccccc4[nH]c3=O)C2=O)cc1OC	91% (active)
N#CN=Nc1cc(Cl)c(N=NC#N)cc1Cl	78% (active)
Cc1ccc(S(=O)(=O)Oc2cc(Cl)c(Cl)cc2Cl)cc1	-6%
c1ccc2c(c1)Oc1cccc3cccc-2c13	20%
O=C(c1ccc(Cl)cc1Cl)C(Cl)Cl	98% (active)
CC(C)C1=CCC2C(=C1)CCC1C(C)(C(=O)O)CCCC21C (stereo not drawn) (tested in a mixture with another compound)	94% (active)

Compound	growth inhibition
COc1cc(/C=C2\CCc3ccccc3C2=O)cc(OC)c1OC	73% (active)
CC(=O)[O][Bi]([c]1ccccc1)[c]1ccccc1	95% (active)
S=C(N/N=C/c1ccccn1)Nc1ccc(Cl)cc1	63%
COc1cc(CC2CC(c3ccc4c(c3)OCO4)OC2=O)cc(OC)c1OC (stereo not drawn)	16%
CNC1C(OC2C(OC3C(O)C(O)C(N=C(N)N)C(O)C3N=C(N)N)OC(C)C2(O)CO)OC(CO)C(O)C1O (stereo not drawn)	-3%
NNC(=O)CCc1ccc2ccc3ccccc3c2c1	50%
Oc1ccc2ccccc2c1C(c1ccc(Cl)cc1)c1c(O)ccc2ccccc12	84% (active)
CCCCN(CCCC)CCSc1ccc(Cl)cc1	92% (active)
CCC(C)COC(=O)c1ccc(N=Cc2ccc(C=Nc3ccc(C(=O)OCC(C)CC)cc3)cc2)cc1 (stereo not drawn)	8%
CC1(C)C(=O)OC(n2cc(F)c(=O)[nH]c2=O)C1=O (stereo not drawn)	60%
O=[N+]([O-])CC(SCc1ccccc1)c1ccc2c(c1)OCO2 (stereo not drawn)	98% (active)
COc1cc2c(cc1[N+](=O)[O-])C(=O)C(Br)(Br)CCC2	96% (active)
OCC1OC(OCC(O)C(O)C(O)C(/C=N/Nc2ccccc2)=N/Nc2ccccc2)C(O)C(O)C1O (stereo not drawn)	68%
COc1ccc(N=C2C(=O)Nc3ccc(Br)cc32)cc1	-20%
Cn1c(=O)c2ccccc2c2ccccc21	52%
CC[n+]1ccc2c(C)c3[nH]c4ccc(O)cc4c3c(C)c2c1	24%
CC(=O)ON1C(=O)c2cccc3cccc(c23)C1=O	98% (active)
COc1ccc2ccc3ccccc3c2c1C=O	96% (active)
OC1CCCc2c1cc1ccc3cccc4ccc2c1c34 (stereo not drawn)	88% (active)
